Compound activity from PubChem.
Sampled rows, rich in hits. Any-hit rate of the full collection: about 7.3%.
Tau ThT inhib: qHTS for Inhibitors of Tau Fibril Formation, Thioflavin T Binding; Microtubule-associated protein tau (Homo sapiens), P10636; recombinant tau K18 P301L, heparin-induced fibrillization, ThT fluorescence; Potency, µM (titrated, usually from 57.4 µM), for the others: top-dose activity, negative = inhibition, most hits filed as inhibitors; hit rate 2.1% among 270,000; note: nearly all actives have a fitted effect of over 55% in size
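Aggregation was driven by heparin (20 uM final) acting on recombinant tau […] bearing P301L in 100 mM sodium acetate pH 7; fibrils were detected with Thioflavin T.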
Tau FP inhib: qHTS for Inhibitors of Tau Fibril Formation, Fluorescence Polarization; Potency, µM (highest dose often 57.7 µM), inactives show top-dose activity, negative = inhibition, usual class: inhibitors; Microtubule-associated protein tau (Homo sapiens), P10636; hit rate 0.39% among 280,000; K18 P301L tau heparin fibrillization, Alexa594 FP, 6 h; note: nearly all actives have a fitted effect of over 55% in size
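K18 P301L tau (15 uM unlabeled/0.24 uM Alexa 594-labeled, final) + compound + heparin 20 uM final; 100 mM NaOAc pH 7; 6 hr 37 C; ThT 30 uM final added, 1 hr RT; FP ex 555/em 632 nm.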
Tau fluor counter: Counterscreen qHTS for Inhibitors of Tau Fibril Formation, Fluorescence Polarization. Potency, µM (titrated, usually from 57.7 µM), for inactives: at the top dose activity change, negative = decrease. hit rate 0.93% among 280,000. AID 1463, 2008. tau K18 P301L (four-repeat tau fragment) Alexa594 fluorescence, heparin fibrillization; note: nearly all actives have a fitted effect of over 55% in size
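Human K18 P301L tau (15 uM unlabeled plus 0.24 uM Alexa 594-labeled, final) in 100 mM sodium acetate pH 7 was mixed with compound and 20 uM heparin and incubated 6 hr at 37 C.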
Gal4-VP16 FLuc: VP16 counterscreen qHTS for inhibitors of ROR gamma transcriptional activity; Drosophila S2 Gal4-VP16 UAS-luciferase, luminescence, 20 h; Potency, µM (series often up to 53.6 µM), for the others: top-dose activity, negative = inhibition, usual class: inhibitors; hit rate 3.5% among 310,000; AID 2546, 2010;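 note: Gal4-VP16 expression switched on by copper sulfate through the metallothionein promoter; nearly all actives have a fitted effect of over 50% in size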
RORgamma inh: qHTS for inhibitors of ROR gamma transcriptional activity. Nuclear receptor ROR-gamma (Mus musculus), P51450. Drosophila S2 Gal4-RORgamma UAS-luciferase reporter, 20 h. Potency, µM (series often up to 53.6 µM), for inactives: top-dose activity change, negative = inhibition, most hits filed as inhibitors. hit rate 5.4% among 310,000. AID 2551, 2010; note: nearly all actives have a fitted effect of over 60% in size
Target sequence (P51450 whole entry, looked up, the tested form may be a part): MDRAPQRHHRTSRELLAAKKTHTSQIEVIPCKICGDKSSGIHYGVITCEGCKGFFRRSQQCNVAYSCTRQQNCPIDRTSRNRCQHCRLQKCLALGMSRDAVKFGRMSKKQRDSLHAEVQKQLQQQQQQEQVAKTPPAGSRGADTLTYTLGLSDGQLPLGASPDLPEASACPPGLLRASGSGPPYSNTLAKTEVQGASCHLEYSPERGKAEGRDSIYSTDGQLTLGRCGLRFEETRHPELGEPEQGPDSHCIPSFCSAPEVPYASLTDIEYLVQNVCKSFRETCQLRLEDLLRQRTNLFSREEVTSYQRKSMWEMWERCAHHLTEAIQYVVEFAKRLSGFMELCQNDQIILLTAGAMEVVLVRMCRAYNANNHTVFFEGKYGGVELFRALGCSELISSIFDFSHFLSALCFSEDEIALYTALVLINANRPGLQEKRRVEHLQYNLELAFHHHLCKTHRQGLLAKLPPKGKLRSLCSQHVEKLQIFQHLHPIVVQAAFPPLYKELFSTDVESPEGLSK
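Read-out: Photinus luciferase luminescence; inhibitors lower reporter signal. Insect Schneider cells with Gal4-ROR gamma fusion under metallothionein promoter, UAS reporter; 700 uM final copper sulfate induction, 20 hr, ambient temperature.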
Active calls of the source: *; u = inconclusive; x = not tested or not shown; [ ] = remark or other dose. Calls come from the whole dose curve; as a rule, active = well fitted curve in the direction sought with a large enough effect; inconclusive = small, poorly fitted or top-dose-only effect, or another doubt; inactive = no such curve, though single readings can be large; an effect the other way counts as inactive or inconclusive. % is set by controls: 0 for no effect and ±100 for the full control effect; potency is the fitted concentration of half-maximal effect.

SMILES	Tau ThT inhib	Tau FP inhib	Tau fluor counter	Gal4-VP16 FLuc	RORgamma inh
Cc1ccc(O)c(C(=O)CC(=O)c2ccc(Cl)cc2)c1	x	x	x	5µM*	3.5µM*
O=C(O)COc1ccccc1/C=N/NC(=O)C(O)c1ccccc1 (centres undefined)	x	x	x	-7%	-2%
Cc1ccccc1-n1c(C)cc(/C=N/Nc2ccc([N+](=O)[O-])cn2)c1C	4.5µM*	3%	u	5.6µM*	6.3µM*
N#CC1(c2ccccc2)CCN(S(=O)(=O)c2ccc(OC(F)(F)F)cc2)CC1	x	x	x	-9%	1%
O=C(N/N=C/c1ccc(Br)s1)c1ccccn1	-17%	0%	-13%	4µM*	u
CCn1c(-c2ccc3ncccc3c2)n[nH]c1=S	u	7%	-1%	u	11µM*
CC(C)C(NC(=O)OCc1ccccc1)C(=O)NC1CCCCC1 (centres undefined)	4%	-2%	2%	5%	2%
CC1=NN(C(=O)Cn2ccc([N+](=O)[O-])n2)C(O)(C(F)(F)F)C1 (centres undefined)	2%	2%	5%	u	u
Cc1cc(C)nc(NNC(=O)c2ccccc2O)n1	5%	-1%	14%	3%	11µM*
COC(=O)c1ccc(-c2noc(CN3CCCCC3c3nccn3C)n2)cc1 (centres undefined)	-13%	-3%	-10%	-12%	13µM*
C=CCNc1nc(-c2ccc(OC)cc2OC)cs1	u	9%	-26%	18µM*	9%
O=C(Nc1nnc(-c2ccc(Cl)cc2)o1)NC1CCCCC1	-2%	7%	-2%	3.5µM*	u
CCN(CC)CCOC(=O)C12CC3CC(CC(C3)C1)C2	0%	2%	5%	9%	5µM*
COc1ccccc1CNC(=O)COc1cc2c(c3oc(=O)cc(C)c13)CCC(C)(C)O2	x	x	x	-18%	-4%
Cc1ccc(N2C(=S)NC3c4cc(Cl)ccc4OC2(C)C3C(=O)N(C)C)cc1 (centres undefined)	-24%	7%	-19%	-20%	11µM*
COc1ccc(S(=O)(=O)N2CCC(C(=O)NCc3cccnc3)CC2)cc1OC	x	x	x	3%	21%
CC1CC(C)(C)Nc2ccc(OC(=O)c3ccco3)cc21 (centres undefined)	-19%	9%	-22%	2.5µM*	5µM*
Cc1ccc(C2=N/C(=C\c3cccs3)C(=O)N2Nc2ccccc2)cc1	u	-5%	u	-6%	0%
CCOC(=O)C1=C(C)C(c2ccccc2OC)NC(=S)N1 (centres undefined)	-7%	-12%	-7%	0%	2.8µM*
S=C(NCc1ccco1)Nc1ccccc1	-14%	-9%	-13%	u	8.9µM*
Cc1ccc(/C=C/C(=O)c2ccc(C)cc2)cc1	u	6%	-2%	-13%	-38%
CCCOc1ccc(-c2c(C(=O)N/N=C/c3ccsc3)nnn2-c2nonc2N)cc1	x	x	x	u	7.9µM*
Cc1cccc(-c2noc(CNC(=O)c3ccccc3Br)n2)c1	-3%	-11%	-14%	x	x
CCOc1ccc(C(C)NC(=S)NCc2ccc(F)cc2)cc1 (centres undefined)	x	x	x	3.2µM*	3.5µM*
S=C(NCc1ccccn1)Nc1ccc(Cl)cc1	-9%	6%	-9%	u	7.9µM*
SMILES	Tau ThT inhib	Tau FP inhib	Tau fluor counter	Gal4-VP16 FLuc	RORgamma inh
CCCCCn1c(=O)c(-c2nc3ccccc3[nH]2)c(O)c2ccccc21	-9%	3%	-6%	7.9µM*	1.6µM*
O=C(Nc1cccc(C(F)(F)F)c1)c1noc2c1CCc1ccccc1-2	u	-10%	-26%	x	x
Fc1ccccc1NC(=S)NCc1ccc2c(c1)OCO2	8%	3%	8%	-16%	u
O=C(CCN1C(=O)/C(=C/c2ccc(Cl)cc2)SC1=S)Nc1cccc(C(=O)O)c1	x	x	x	6%	21%
Cc1ccc(NC(=O)c2cc(S(=O)(=O)NCCC3=CCCCC3)ccc2F)cc1F	4%	u	u	u	u
Cc1cc(C)c2[nH]c(=O)c(C(c3nnnn3CC3CCCO3)N3CCC(C)CC3)cc2c1 (centres undefined)	-24%	-13%	-15%	-1%	-25%
NS(=O)(=O)c1ccc(NC(=S)NC(=O)/C=C/c2ccco2)cc1	u	-6%	-27%	-5%	10%[10 µM]
Cc1sc2ccccc2[n+]1CC(=O)c1ccccc1	x	x	x	u	0%[1.91 µM]
O=C(NCCc1csc(-c2ccc(Cl)cc2)n1)c1ccco1	-9%	-3%	-10%	-2%	u
CCc1ccccc1NC(=O)NC1CCCCCCC1	x	x	x	3%	19%
O=c1c(N2CCN(c3cccc(C(F)(F)F)c3)CC2)csc2ccc(Cl)cc12	16µM*	4%	-19%	x	x
COc1cccc(/C=N/NC(=O)c2ccoc2C)c1O	u	3%	-12%	0.5µM*	0.063µM*
COC(=O)/C=C/S(=O)(=O)c1ccc(NC(C)=O)cc1	u	u	-12%	5µM*	5µM*
Cc1cc(O)ccc1N=Cc1c(C(F)(F)F)[nH][nH]c1=O	25µM*	32µM*	u	u	11µM*
COc1ccc(NC(=O)Nc2nnc(N3CCCCCC3)s2)c(OC)c1	3%	-2%	-3%	x	x
COc1ccccc1-c1cc(C(=O)N/N=C/c2sccc2C)c2ccccc2n1	5%	-4%	-6%	8.9µM*	7.1µM*
O=C(NCCc1cscn1)C1CCC(=O)N(Cc2ccc(Cl)cc2)C1 (centres undefined)	x	x	x	u	20µM*
COc1cccc([C@H]2Nc3ccc(S(=O)(=O)Nc4cc(C)ccc4C)cc3[C@H]3C=CC[C@H]32)c1	u	4%	u	x	x
CCn1c(CNC(=O)c2ccc(OC)cc2)nnc1SCC(=O)Nc1cc(C)ccc1C	-7%	-5%	-16%	x	x
